# Reference: article PMC5540273 (PLoS ONE, 2017)
# Tested on: RIPK5
# Settings: concentration: 1 μM,replicates: in singlicate; n = 1
# 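Note: KINOMEscan kinase panel screen.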
row,Compound,%Inh
1,CC(C)c1nc(-c2cccc(NS(=O)(=O)c3ccccc3)c2)c(-c2ccnc(Nc3ccc4c(c3)CN(C)CC4)n2)s1 [GSK1649598],8%
2,C[C@@H](Oc1cc(-n2cnc3cc(-c4cnn(C)c4)ccc32)sc1C(N)=O)c1ccccc1Cl [GSK580432],15%
3,CCn1c(-c2nonc2N)nc2cncc(CNC3CCNCC3)c21.Cl [SB-747651],0%
4,CN1CCN(CCCNc2nccc(-c3c(-c4ccc(F)cc4)nn4cc(C(N)=O)ccc34)n2)CC1 [GW622475],0%
5,Cc1ccc(C(=O)Nc2ccc(Oc3ccc4nc(NC(=O)C5CC5)cn4c3)c(F)c2)c(=O)n1-c1ccccc1,0%
6,CC(=O)Nc1ccc(-c2cc3ncnc(SCC(=O)O)c3s2)cc1,14%
7,Cn1ccc2ncnc(Oc3ccc(NC(=O)Nc4ccnc(C(F)(F)F)c4)c(Cl)c3)c21,0%
8,NC(=O)c1ccc(-c2cc3ncnc(SCC(=O)O)c3s2)cc1,0%
9,CN(c1ccc2c(c1)nc(NCc1ccc(F)cc1)n2C)c1ccnc(Nc2ccc(CS(C)(=O)=O)cc2)n1.Cl [GW813244],50%
10,FC(F)(F)c1cc(Br)cc(Nc2nccc(-c3cnn4ncccc34)n2)c1 [GW810578],15%
11,Cn1ccc2ncnc(Oc3ccc(NC(=O)Nc4cccc(C(F)(F)F)c4)c(F)c3)c21,0%
12,CCCC(=O)Nc1n[nH]c2ncccc12 [SB-601436],0%
13,CN(c1ccccc1CNc1nc(Nc2ccc3c(c2)CC(=O)N3)ncc1C(F)(F)F)S(C)(=O)=O,27%
14,COC(=O)c1cccc(NC(=O)NC2CCN(c3ccnc(Nc4cc(OC)c(OC)c(OC)c4)n3)C2)c1 (stereo not drawn) [GSK1379767],0%
15,Cc1n[nH]c2cc(Nc3ccnc(Nc4cccc(CN5CCOCC5)c4)n3)ccc12 [GW682569],0%
16,O=C(Nc1cccc(C(F)(F)F)c1)c1cccc(Oc2ccc3nccn3n2)c1,7%
17,C[C@@H]1CNc2c(sc3ccc4nc(-c5ccc(O)cc5)ccc4c23)C(=O)N1,27%
18,O=C(Nc1n[nH]c2cc(-c3ccco3)ccc12)C1CC1 [SB-737447],3%
19,Cn1cc(-c2cccc3c(N)c(C(N)=O)nnc23)cn1,17%

row,Compound,%Inh
1,OCCn1cc(-c2cnc3nnn(Cc4ccc5ncccc5c4)c3n2)cn1,0%
2,Cl.c1ccc(Oc2ccc(Nc3ccnc4cc(-c5ccc(CN6CCNCC6)o5)ccc34)cc2)nc1 [GW567142],4%
3,CS(=O)c1ccc(-c2coc3ccc(-c4n[nH]c(=O)o4)cc23)cc1 (stereo not drawn),0%
4,CS(=O)(=O)Nc1ccc(-c2ccnc3[nH]ccc23)cc1 [GSK993273],0%
5,COC(=O)Nc1nc2cc(Oc3ccc(NC(=O)Nc4cc(C(F)(F)F)ccc4Cl)cc3)ccc2[nH]1.Cl [GW697465],0%
6,O=C(Nc1ccc(Oc2ccc3nc(NC(=O)C4CC4)cn3n2)c(F)c1)c1cccn(-c2ccccc2)c1=O,0%
7,CCNCC(Cc1ccccc1)NC(=O)c1cc(Br)c(-c2ccnc3[nH]ccc23)s1.Cl.Cl (stereo not drawn) [GSK1383280],32%
8,Cc1ccn2nc(-c3ccc(F)cc3)c(-c3ccncc3)c2c1.Cl [GW457859],0%
9,C[C@@H]1CNc2c(sc3ccc4nc(-c5ccncc5)ccc4c23)C(=O)N1,0%
10,Nc1nccc(-c2ccc3c(N)n[nH]c3c2)n1 [GSK1034945],0%
11,COC(=O)c1cccc(NC(=O)NC2CCN(c3ccnc(NCc4ccc(F)cc4)n3)CC2)c1 [GSK1379860],0%
12,CC(=O)Nc1nc2cnc(Nc3cc(NC(=O)c4cccc(CC(C)(C)C#N)c4)ccc3C)nc2s1,0%
13,O=C1NCCc2[nH]c(-c3ccncc3)cc21,24%
14,COc1cccc(CNC(=O)NC2CCN(c3ccnc(Nc4cc(OC)c(OC)c(OC)c4)n3)C2)c1 (stereo not drawn) [GSK1379765],5%
15,NC(=O)Nc1sc(-c2ccc(F)cc2)cc1C(N)=O [GW789449],69%
16,CS(=O)(=O)c1cccc(CNc2nc(Nc3ccc4c(c3)[C@@H]3C[C@@H]4CNC3=O)ncc2C(F)(F)F)c1,75%
17,O=c1[nH]cc(-c2ccc(O)cc2)c2sc(-c3ccncc3)cc12 [GSK1033723],5%
18,CC(C(=O)NC1CCN(c2ccnc(Nc3ccc(F)cc3)n2)C1)c1ccc(Cl)cc1 (stereo not drawn) [GSK1379713],0%

# Tested on: ROCK1
# Settings: concentration: 1 μM,replicates: in singlicate; n = 1
row,Compound,%Inh
1,CC(C)c1nc(-c2cccc(NS(=O)(=O)c3ccccc3)c2)c(-c2ccnc(Nc3ccc4c(c3)CN(C)CC4)n2)s1 [GSK1649598],0%
2,C[C@@H](Oc1cc(-n2cnc3cc(-c4cnn(C)c4)ccc32)sc1C(N)=O)c1ccccc1Cl [GSK580432],14%
3,CN1CCN(CCCNc2nccc(-c3c(-c4ccc(F)cc4)nn4cc(C(N)=O)ccc34)n2)CC1 [GW622475],0%
4,Cc1ccc(C(=O)Nc2ccc(Oc3ccc4nc(NC(=O)C5CC5)cn4c3)c(F)c2)c(=O)n1-c1ccccc1,0%
5,CC(=O)Nc1ccc(-c2cc3ncnc(SCC(=O)O)c3s2)cc1,0%
6,Cn1ccc2ncnc(Oc3ccc(NC(=O)Nc4ccnc(C(F)(F)F)c4)c(Cl)c3)c21,17%
7,NC(=O)c1ccc(-c2cc3ncnc(SCC(=O)O)c3s2)cc1,0%
8,CN(c1ccc2c(c1)nc(NCc1ccc(F)cc1)n2C)c1ccnc(Nc2ccc(CS(C)(=O)=O)cc2)n1.Cl [GW813244],0%
9,FC(F)(F)c1cc(Br)cc(Nc2nccc(-c3cnn4ncccc34)n2)c1 [GW810578],36%
10,Cn1ccc2ncnc(Oc3ccc(NC(=O)Nc4cccc(C(F)(F)F)c4)c(F)c3)c21,0%
11,CCCC(=O)Nc1n[nH]c2ncccc12 [SB-601436],0%
12,CN(c1ccccc1CNc1nc(Nc2ccc3c(c2)CC(=O)N3)ncc1C(F)(F)F)S(C)(=O)=O,0%
13,COC(=O)c1cccc(NC(=O)NC2CCN(c3ccnc(Nc4cc(OC)c(OC)c(OC)c4)n3)C2)c1 (stereo not drawn) [GSK1379767],24%
14,Cc1n[nH]c2cc(Nc3ccnc(Nc4cccc(CN5CCOCC5)c4)n3)ccc12 [GW682569],27%
15,O=C(Nc1cccc(C(F)(F)F)c1)c1cccc(Oc2ccc3nccn3n2)c1,33%
16,C[C@@H]1CNc2c(sc3ccc4nc(-c5ccc(O)cc5)ccc4c23)C(=O)N1,65%
17,O=C(Nc1n[nH]c2cc(-c3ccco3)ccc12)C1CC1 [SB-737447],0%
18,Cn1cc(-c2cccc3c(N)c(C(N)=O)nnc23)cn1,11%

row,Compound,%Inh
1,OCCn1cc(-c2cnc3nnn(Cc4ccc5ncccc5c4)c3n2)cn1,0%
2,Cl.c1ccc(Oc2ccc(Nc3ccnc4cc(-c5ccc(CN6CCNCC6)o5)ccc34)cc2)nc1 [GW567142],5%
3,CS(=O)c1ccc(-c2coc3ccc(-c4n[nH]c(=O)o4)cc23)cc1 (stereo not drawn),32%
4,CS(=O)(=O)Nc1ccc(-c2ccnc3[nH]ccc23)cc1 [GSK993273],98.5%
5,COC(=O)Nc1nc2cc(Oc3ccc(NC(=O)Nc4cc(C(F)(F)F)ccc4Cl)cc3)ccc2[nH]1.Cl [GW697465],26%
6,O=C(Nc1ccc(Oc2ccc3nc(NC(=O)C4CC4)cn3n2)c(F)c1)c1cccn(-c2ccccc2)c1=O,0%
7,CCNCC(Cc1ccccc1)NC(=O)c1cc(Br)c(-c2ccnc3[nH]ccc23)s1.Cl.Cl (stereo not drawn) [GSK1383280],99.8%
8,Cc1ccn2nc(-c3ccc(F)cc3)c(-c3ccncc3)c2c1.Cl [GW457859],12%
9,C[C@@H]1CNc2c(sc3ccc4nc(-c5ccncc5)ccc4c23)C(=O)N1,14%
10,COC(=O)c1cccc(NC(=O)NC2CCN(c3ccnc(NCc4ccc(F)cc4)n3)CC2)c1 [GSK1379860],25%
11,CC(=O)Nc1nc2cnc(Nc3cc(NC(=O)c4cccc(CC(C)(C)C#N)c4)ccc3C)nc2s1,19%
12,O=C1NCCc2[nH]c(-c3ccncc3)cc21,97.9%
13,COc1cccc(CNC(=O)NC2CCN(c3ccnc(Nc4cc(OC)c(OC)c(OC)c4)n3)C2)c1 (stereo not drawn) [GSK1379765],67%
14,NC(=O)Nc1sc(-c2ccc(F)cc2)cc1C(N)=O [GW789449],14%
15,CS(=O)(=O)c1cccc(CNc2nc(Nc3ccc4c(c3)[C@@H]3C[C@@H]4CNC3=O)ncc2C(F)(F)F)c1,0%
16,O=c1[nH]cc(-c2ccc(O)cc2)c2sc(-c3ccncc3)cc12 [GSK1033723],10%
17,CC(C(=O)NC1CCN(c2ccnc(Nc3ccc(F)cc3)n2)C1)c1ccc(Cl)cc1 (stereo not drawn) [GSK1379713],27%
